Results: PubChem BioAssay (EPA / NIEHS)
Records with an inconclusive call do not appear. Some structures have more than one record in an assay (separate samples or runs), and their calls can disagree. Activity calls are given as the source filed them. The calls were made as follows: active = hit-call score of the fitted dose curve at least 0.9, where 1 is the maximum; inconclusive = response in the unintended direction; inactive = score below 0.9.

Biological target: Nuclear receptor subfamily 1 group I member 2 (Homo sapiens) (UniProt O75469)
Experiment: NVS_NR_hPXR: NovaScreen (NVS) Nuclear Receptor Binding Assay for human Pregnane X Receptor (PXR) (AID 2283365);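 also: a drop in FRET signal versus DMSO baseline means the compound binds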
Method in brief: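 Human PXR protein, cell-free; compound added, incubated 2 h, TR-FRET read. Signal decrease vs DMSO = binding. Screened 25 uM duplicate, actives re-run as dilution series.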

Sequence of Nuclear receptor subfamily 1 group I member 2 (Homo sapiens) (O75469 whole entry, looked up): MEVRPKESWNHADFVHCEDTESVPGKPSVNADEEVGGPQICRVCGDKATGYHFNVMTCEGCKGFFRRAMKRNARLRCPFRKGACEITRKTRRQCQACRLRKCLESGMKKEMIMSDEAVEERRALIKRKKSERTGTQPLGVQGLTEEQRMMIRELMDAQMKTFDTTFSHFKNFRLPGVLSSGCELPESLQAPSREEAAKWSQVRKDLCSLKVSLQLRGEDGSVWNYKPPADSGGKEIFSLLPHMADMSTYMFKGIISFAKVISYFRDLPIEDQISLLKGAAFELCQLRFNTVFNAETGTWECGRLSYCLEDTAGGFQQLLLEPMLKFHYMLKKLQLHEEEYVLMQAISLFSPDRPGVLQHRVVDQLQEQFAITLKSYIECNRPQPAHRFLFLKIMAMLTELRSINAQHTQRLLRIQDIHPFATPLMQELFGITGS

SMILES	AC50	outcome
CC(C)C1CCC(Cc2ccc(Cl)cc2)C1(O)Cn1cncn1 (configuration not stated)	15.5 µM (active)	
COc1cc(OC)nc(NC(=O)NS(=O)(=O)c2ncccc2C(=O)N(C)C)n1		inactive
OCc1ccco1		inactive

Biological target: rat Androgen Receptor (AR), Ar (gene 24208) (UniProt P15207)
Experiment: NVS_NR_rAR: NovaScreen (NVS) Nuclear Receptor Binding Assay for rat Androgen Receptor (AR) (AID 2283366)
Method in brief: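 Actives from a duplicate single-concentration (25 uM) primary run went on to concentration series. Displacement of radioligand was counted by filtration and scintillation, 18 h post-dose, using prostate extracts from testosterone-pretreated rats, with DMSO as baseline.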

Sequence of rat Androgen Receptor (AR), Ar (gene 24208) (P15207 whole entry, looked up): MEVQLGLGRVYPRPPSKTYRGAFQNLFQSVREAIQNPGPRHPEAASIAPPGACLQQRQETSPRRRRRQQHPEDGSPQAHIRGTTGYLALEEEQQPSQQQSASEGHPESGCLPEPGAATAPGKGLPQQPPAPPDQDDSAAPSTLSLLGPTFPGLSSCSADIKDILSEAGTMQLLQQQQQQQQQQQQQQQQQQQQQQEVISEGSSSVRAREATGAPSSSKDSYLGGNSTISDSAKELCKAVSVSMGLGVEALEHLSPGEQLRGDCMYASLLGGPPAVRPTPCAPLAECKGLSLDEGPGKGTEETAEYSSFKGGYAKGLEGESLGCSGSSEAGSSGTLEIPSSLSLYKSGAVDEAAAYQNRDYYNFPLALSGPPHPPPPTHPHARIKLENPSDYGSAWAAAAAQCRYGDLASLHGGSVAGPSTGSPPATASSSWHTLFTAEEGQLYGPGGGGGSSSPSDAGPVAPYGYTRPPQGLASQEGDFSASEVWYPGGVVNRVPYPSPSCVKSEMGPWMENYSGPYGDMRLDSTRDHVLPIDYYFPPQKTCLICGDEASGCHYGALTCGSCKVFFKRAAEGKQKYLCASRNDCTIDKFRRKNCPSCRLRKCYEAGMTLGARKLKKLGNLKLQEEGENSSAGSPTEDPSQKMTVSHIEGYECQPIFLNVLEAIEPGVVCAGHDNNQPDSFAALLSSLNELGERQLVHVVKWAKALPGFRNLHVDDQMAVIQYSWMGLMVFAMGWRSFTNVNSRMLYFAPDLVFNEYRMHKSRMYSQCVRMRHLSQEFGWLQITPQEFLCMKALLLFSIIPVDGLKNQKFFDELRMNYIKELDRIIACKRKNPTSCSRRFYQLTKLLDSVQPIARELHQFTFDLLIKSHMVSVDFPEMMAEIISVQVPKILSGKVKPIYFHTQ

SMILES	AC50	outcome
Clc1ccc(COC(Cn2ccnc2)c2ccc(Cl)cc2Cl)cc1 (configuration not stated)	6.9 µM (active)	
CCN1CCC2(CC1)COc1cc3c(cc12)N(C(=O)c1ccc(-c2ccc(-c4nnc(C)o4)cc2C)cc1)CC3		inactive
COP(=S)(OC)Oc1ccc(Sc2ccc(OP(=S)(OC)OC)cc2)cc1	16.1 µM (active)	inactive
